Screening results as filed in PubChem BioAssay.
aSyn UTR act = Activators working through SNCA 5'UTR binding (MLPCN). activity score, % (tested at 7.5 µM), hits read low. alpha-synuclein 5'UTR reporter, activators screen. actives 7.1% (n = 300,000); in the data active = activity score below about -60%
Numbers without * were called inactive. The list is a sample of the results.

SMILES	aSyn UTR act
O=C(CCCc1cccs1)Nc1ccc2c(c1)OCO2	-182*
O=c1c(-c2cc3ccccc3o2)[n+]([O-])c2ccccc2n1OCc1ccccn1	-174*
CCC(C)(C)n1nnnc1C(c1ccc2ncccc2c1)N1CCN(c2nc3ccccc3s2)CC1 (centres undefined)	54
CCOC(=O)c1c(C)[nH]c(C(=O)NCc2ccccn2)c1C	-159*
Cc1cnc(C(=O)Nc2nccs2)cn1	-81*
CN=c1scc(-c2ccco2)n1/N=C/c1ccc(O)c(O)c1	-242*
Cc1ccc(/C=C2/NC(=O)N(c3ccccc3)C2=O)o1	-105*
Cc1ccc(-c2nnc(-c3cccc(Br)c3)o2)cc1	-159*
COc1cccc(/C=N/NC(=O)c2ccoc2C)c1	-125*
C(=C\c1cccc2ccccc12)/c1nnc(-c2cccs2)o1	-69*
COc1ccc(/C=C/C(=O)C2C(=O)C=C(C)OC2=O)cc1O (centres undefined)	-243*
CC(=O)Nc1ccc(S(=O)(=O)N(Cc2cc3ccc(C)cc3[nH]c2=O)CC2CCCO2)cc1 (centres undefined)	82
COc1ccc(-n2c(C)cc(/C=C3/SC(=S)N(C)C3=O)c2C)cc1	-85*
N#Cc1cnc(SCCc2ccccc2)nc1N	-71*
COc1ccc(C)cc1NC(=O)CNC(c1ccccc1)c1ccc(C)cc1 (centres undefined)	103
O=C(C[n+]1cc(-c2ccccc2)n2c1CCC2)Nc1nc(-c2ccccc2)cs1	-73*
CCOC(=O)c1ccc(-c2ccc3c(c2)CCC3)nc1C	-99*
OCCCNc1cc(-c2ccnc(Nc3cccc(Cl)c3)n2)ccn1	110
CC(C)/C(=N\NC(=O)Nc1ccccc1)c1ccccc1	-70*
COc1ccc(NC(=O)C/C(C)=N/NC(=O)c2ccccn2)c(OC)c1	-107*
Cc1cccc(NC(=O)c2cc(=O)c3ccccc3o2)c1	-67*
Cc1ccc(CC(=O)Nc2nc3ccccc3s2)cc1	-96*
Cc1cccc(NC(=S)NC(=O)c2ccc(-c3ccccc3)cc2)n1	-109*
COc1cc(/C=N/N=C(\N)c2nonc2N)ccc1O	-78*
Cc1nc(Cl)sc1C(=O)Nc1ccccc1	-67*
SMILES	aSyn UTR act
Nc1ccc2oc3ncccc3c(=O)c2c1	-98*
Cc1ccc(NC(=O)COC(=O)COc2ccc(Cl)cc2C)c([N+](=O)[O-])c1	-65*
CCC(=O)Nc1cc(C(=O)OCC(=O)c2ccccc2)ccc1C	-88*
CCc1ccc2oc(-c3cc(N=Cc4cccc(OC)c4O)ccc3O)nc2c1	-146*
Fc1cccc(/C=N/Nc2ncnc3nc[nH]c23)c1	-93*
CC(=O)C1=C(C)OC(N)=C(C#N)C1c1cc2cc(C)c(C)cc2nc1Cl (centres undefined)	-68*
Fc1ccc(CO/N=C2\CCCc3nonc32)cc1	-91*
CO/N=C/c1ccc(Oc2ccc(C)cc2)nc1	-77*
O=C(Nc1nc(-c2cccc(Br)c2)cs1)Oc1ccccc1	-101*
CCOC(=O)c1c(-c2ccc(-c3ccccc3)cc2)csc1NC(=O)CNCCN(C)C	101
Cc1sc2nc3ccc(N4CCCCC4)nn3c(=O)c2c1C	-181*
CCOC(=O)C(=CNc1ccc(C(F)(F)F)cc1Cl)C(=O)OCC	-97*
O=c1c2c3nc4ccccc4nc3n(/N=C/c3ccccn3)c2ncn1-c1ccccc1	-238*
COc1ccc(/C=N/N=C(\N)c2nonc2N)cc1OC	-93*
Cc1ccc(-c2cc(C(=O)N3CCOCC3)no2)cc1	67
COc1ccc(C(=O)CNc2ccc3ccccc3c2)cc1	-70*
CC1CCN(CCCOc2ccc(OCc3ccccc3)cc2)CC1	-69*
COC(=O)c1sc(NC(=S)NC(=O)c2ccccc2)nc1C	-198*
CC(C)c1ccc(N2C=Nc3ccc(C(C)C)cc3C2)cc1	-63*
O=C(Nc1ccc(F)cc1)Nc1ccc2ccccc2n1	-106*
COc1ccc(C(=O)Nc2ccccc2C(=O)O)cc1Cl	-123*
COc1ccc2nc(NC(=O)c3cccs3)sc2c1	-78*
COc1ccc2cc(C#N)c(SCC(=O)Nc3nonc3C)nc2c1	-79*
O=C(CC(SCCO)c1ccc2c(c1)OCO2)c1ccco1 (centres undefined)	-98*
O=C(Nc1ccc(NC(=O)c2cccs2)cn1)c1ccccc1	-134*
SMILES	aSyn UTR act
Cc1cccc(NC(=S)NC(=O)c2oc3ccccc3c2C)n1	-144*
Cc1ccc2nc(-c3ccc(SCC(=O)Nc4ccc5c(c4)OCCO5)nc3)[nH]c2c1	-327*
CC1CCN(S(=O)(=O)c2ccc(C(=O)Nc3ccccn3)cc2)CC1	-120*
N/C(=N\OC(=O)c1ccc(F)cc1)c1ccc(Br)cc1	-143*
CS(=O)(=O)Nc1ccc(C(=O)Nc2ccc3c(c2)OCCO3)cc1	-169*
CCCOc1ccc(C(=O)NNC(=S)NC(=O)c2ccccc2)cc1	80
COc1cc(C=O)ccc1Oc1nnnn1-c1ccc(C(N)=O)cc1	-68*
COc1cccc(C2=NO[C@@H]3C(=O)N(c4ccc5c(c4)OCCO5)C(=O)[C@H]23)c1OC	-81*
COc1ccc(OCc2cc(C(=O)NC3CCOC(C)(C)C3)no2)c2ccccc12 (centres undefined)	-183*
S=C(Nc1ccccc1)N1CCCCCCC1	-88*
CC(=O)Nc1ccc(-c2csc(NCCc3ccccc3)n2)cc1	-141*
O=C(NC(=S)Nc1cccnc1)c1cc2ccccc2o1	-66*
O=C(Nc1ccc(Cc2ccncc2)cc1)c1ccco1	-75*
O=C(Nc1nc2ccccc2[nH]1)c1cc(F)cc(F)c1	-148*
Cn1c2ccccc2c(=O)c2ccc(C#Cc3ccccn3)cc21	-137*
S=c1[nH]nc(COc2ccccc2)n1/N=C/C(Cl)=C/c1ccccc1	-129*
COC(=O)c1c(C)[nH]c(/C=N/Nc2ccccc2)c1C	-71*
O=C(Nc1ccc(Br)cc1)c1ccc2c(c1)OCO2	-174*
CSc1ccc(CN(C)C(=O)c2cc3ccccc3o2)cc1	-67*
O=C(NCC1CCCO1)c1ccccc1-c1nc(-c2ccc(Cl)cc2)no1 (centres undefined)	-74*
Cc1ccc(Nc2nc(=O)c3cccnc3s2)cc1	-228*
Cc1cc2nc(-c3ccc[nH]c3=O)[nH]c2cc1C	77
CCNC(=O)COC(=O)c1ccc(-c2nc3ccccc3s2)s1	-67*
Cc1sc2c(c1C)CN(CCN1CCOCC1)CN2C(=O)c1ccccc1	-82*
CCOc1ccc(-c2nnc(NC(=O)c3ccc(OCC(C)C)c(OC)c3)o2)cc1	58
SMILES	aSyn UTR act
O=C1NCCN/C1=C\C(=O)c1ccc(Br)cc1	-120*
CC1CCC/C(=N\NC(=S)Nc2ccccc2)C1 (centres undefined)	-94*
c1cn2cc(CSC3CCCCC3)nc2s1	-130*
Cn1c(NC(=O)CCC2CCCCC2)cc(=O)n(C)c1=O	-63*
CN(C)/C=C/c1onc(-c2ccccc2Cl)c1C#N	-87*
N#CCc1nc(CSc2nc3ccccc3o2)cs1	-134*
Cc1ccc(-c2nc3cccnc3s2)cc1NS(C)(=O)=O	-186*
